Measured values from PubChem BioAssay (NCATS).
Results filed as inconclusive are left out. Entries that show only a call come without a potency. Active and inactive are the calls of the source. Calls follow the shape of the dose curve; as a rule, active = well fitted inhibition curve with a large enough effect; inconclusive = small, poorly fitted or top-dose-only effect; inactive = flat fitted curve, though single readings scatter.

What was measured:
Test in all cases: qHTS profiling for inhibitors of Plasmodium falciparum proliferation (AID 504749); also: nearly all actives have a fitted effect of over 60% in size
Details in all cases: P. falciparum in erythrocytes, SYBR Green DNA, 72 h; series mostly up to 28.7 µM
CP297 = system: CP297
Summary of the method: (§1)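 Three-day growth assay of blood-stage parasites in erythrocytes (0.3% parasitemia, 2.5% hematocrit) at 37 C, 5% CO2, quantified by SYBR Green DNA staining after overnight detergent lysis.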

CP305 = system: CP305
Summary of the method: as §1

CP315 = system: CP315
Summary of the method: as §1

CP325 = system: CP325
Summary of the method: as §1

CP329 = system: CP329
Summary of the method: as §1

CP335 = system: CP335
Summary of the method: as §1

DFO2036 = system: DFO2036
Summary of the method: as §1

DIV14 = system: DIV14
Summary of the method: as §1

DIV17 = system: DIV17
Summary of the method: as §1

DIV30 = system: DIV30
Summary of the method: as §1

Dd2 = system: Dd2
Summary of the method: as §1

ECU = system: ECU
Summary of the method: as §1

FAB9 = system: FAB9
Summary of the method: as §1

GB4 = system: GB4
Summary of the method: as §1

HB3 = system: HB3
Summary of the method: as §1

ICS = system: ICS
Summary of the method: as §1

N140 = system: N140
Summary of the method: as §1

P93_24 = system: P93_24
Summary of the method: as §1

P94_40 = system: P94_40
Summary of the method: as §1

JCK = system: JCK
Summary of the method: as §1
Potency is read from the fitted curve at half-maximal effect.

Row | SMILES | outcome (CP297) | Potency (CP305) | outcome (CP315) | outcome (CP325) | outcome (CP329) | Potency (CP335) | Potency (DFO2036) | Potency (DIV14) | Potency (DIV17) | outcome (DIV30) | Potency (Dd2) | Potency (ECU) | Potency (FAB9) | Potency (GB4) | Potency (HB3) | Potency (ICS) | Potency (N140) | Potency (P93_24) | Potency (P94_40) | Potency (JCK)
1 | COc1cc(C(=O)NCCCCCC(=O)O)cc(OC)c1OC | inactive | inactive | inactive | inactive | inactive | inactive | inactive | inactive | inactive | inactive | inactive | inactive | inactive | inactive | inactive | inactive | inactive | inactive | inactive | 
2 | CC(=O)Nc1ccc(OCCOCCOc2ccc(NC(C)=O)cc2)cc1 | inactive | inactive | inactive | inactive | inactive | inactive | inactive | inactive |  | inactive | inactive | inactive | inactive | inactive | inactive | inactive | inactive | inactive | inactive | inactive
3 | COC(=O)c1ccccc1C(=O)c1ccc(OCCN2CCCCC2)cc1 | inactive | inactive | inactive | inactive | inactive | inactive | inactive |  |  | inactive |  | inactive | inactive | inactive | inactive | inactive | inactive | inactive | inactive | inactive
4 | CC[N+](CC)(CC(=O)Nc1c(C)cccc1C)Cc1ccccc1 | inactive | inactive | inactive | inactive | inactive | inactive | inactive |  |  | inactive | inactive | inactive | inactive | inactive | inactive | inactive | inactive | inactive | inactive | inactive
5 | COc1cc(O)cc(O)c1 | inactive | inactive | inactive | inactive | inactive | inactive | inactive | inactive |  | inactive | inactive | inactive | inactive | inactive | inactive | inactive | inactive | inactive | inactive | inactive
6 | Cc1cc(NC(=O)C2=C(O)c3ccccc3S(=O)(=O)N2C)no1 | inactive | inactive | inactive | inactive | inactive | inactive | inactive | inactive |  | inactive | inactive | inactive | inactive | inactive | inactive | inactive | inactive | inactive | inactive | inactive
7 | CCCCCC(C)N (stereo unspecified) | inactive | inactive | inactive | inactive | inactive |  | inactive | inactive |  | inactive | 11200 nM (active) |  | inactive | inactive |  | 5010 nM (active) |  |  |  | inactive
8 | COc1ccc(Cc2cnc(N)nc2N)cc1OC |  | inactive | inactive | inactive | inactive | inactive | inactive | inactive | inactive | inactive | inactive | 3980 nM (active) | 7940 nM (active) | 2390 nM (active) |  | inactive | inactive | inactive | inactive | inactive
9 | CC(=O)OC[C@H]1O[C@@](COC(C)=O)(O[C@H]2O[C@H](COC(C)=O)[C@@H](OC(C)=O)[C@H](OC(C)=O)[C@H]2OC(C)=O)[C@@H](OC(C)=O)[C@@H]1OC(C)=O | inactive | inactive | inactive | inactive |  | inactive |  | inactive | inactive | inactive | inactive |  | inactive | inactive | inactive | inactive |  |  | 2820 nM (active) | inactive
10 | CCCCCCCCCCOc1cc2c(=O)c(C(=O)OCC)c[nH]c2cc1OCC |  | 2.1 nM (active) | inactive |  |  | 1.3 nM (active) | 1.4 nM (active) | 5.4 nM (active) | 6.7 nM (active) |  | 2.8 nM (active) | 2.8 nM (active) | 5 nM (active) | 2.1 nM (active) | 2 nM (active) | 3.2 nM (active) | 2.2 nM (active) | 3.2 nM (active) | 3.2 nM (active) | 35.5 nM (active)
11 | O=C1C(c2[nH]c3ccccc3c2O)=Nc2ccccc21 |  | inactive | inactive |  | inactive | inactive | inactive |  |  |  | inactive |  | inactive |  |  |  |  |  |  | inactive
12 | Cc1ccsc1C(=CCCN1CCC[C@@H](C(=O)O)C1)c1sccc1C | inactive |  | inactive | inactive | inactive | inactive | inactive | inactive | inactive | inactive | inactive | inactive | inactive | inactive | inactive | inactive | inactive | inactive | inactive | inactive
13 | Cc1[nH]c(C)c(Cl)c(=O)c1Cl | inactive | inactive | inactive | inactive |  |  | inactive | inactive | inactive | inactive | inactive | inactive | inactive |  | inactive |  | inactive | inactive | inactive | inactive
